Measured values published in PubChem BioAssay (NCI).
Where “and” joins values, the source holds several entries; their conditions need not be identical. Identical values can stand only once. The panel holds about 83,000 compounds, 20% with a hit somewhere; the sample as a whole holds those more often.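 Cells were grown in 96-well plates and exposed to the test compound at a single concentration for 48 hours; results are reported as percent growth, with values below 10 considered active.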 Calls of active or inactive are those of the source.

Key:
Assay in all cases: NCI-60 one-dose screen, 48 h (100 = growth as untreated, 0 = no growth, -100 = all killed)
Settings in all cases: 10 µM unless noted
NCI-H23 lung = tested on: NCI-H23 lung
NCI-H226 lung = tested on: NCI-H226 lung
NCI-H322M lung = tested on: NCI-H322M lung
NCI-H460 lung = tested on: NCI-H460 lung
HOP-92 NSCLC = tested on: HOP-92 NSCLC
NCI-H522 lung = tested on: NCI-H522 lung
A549/ATCC NSCLC = tested on: A549/ATCC NSCLC
786-0 renal = tested on: 786-0 renal
COLO 205 colon = tested on: COLO 205 colon
HOP-62 NSCLC = tested on: HOP-62 NSCLC

Compound | growth (NCI-H23 lung) | growth (NCI-H226 lung) | growth (NCI-H322M lung) | growth (NCI-H460 lung) | growth (HOP-92 NSCLC) | growth (NCI-H522 lung) | growth (A549/ATCC NSCLC) | growth (786-0 renal) | growth (COLO 205 colon) | growth (HOP-62 NSCLC)
CCN(CC)S(=O)(=O)c1ccc(-c2nc(C(Cl)Cl)nc3cc(-c4ccc(F)cc4)nn23)cc1 | 21.7% (inactive) | 77.3% (inactive) | 41.4% (inactive) | 10.2% (inactive) | -3.41% (active) | 79.3% (inactive) | 17.8% (inactive) | 76.5% (inactive) | 8.9% (active) | 
Cc1cc(=O)oc2cc(OCCCOc3ccc(/C=C/C(=O)Nc4ccc(Br)cc4)cc3)ccc12 | 67.8% (inactive) | 77.4% (inactive) | 94.9% (inactive) | 9.24% (active) | 53.5% (inactive) | 80% (inactive) | 92.2% (inactive) | 61.7% (inactive) | 97.7% (inactive) | 
Cc1ccc(S(=O)(=O)NCCCNc2nccc(-c3[nH]c(-c4ccccc4)nc3-c3ccc(F)c(O)c3)n2)cc1 | 96.2% (inactive) | 93.2% (inactive) | 109% (inactive) | 82.1% (inactive) | 93.7% (inactive) | 80.1% (inactive) | 80.4% (inactive) | 104% (inactive) | 91.9% (inactive) | 
CC(C)(C)c1cc(NC(=O)Nc2ccc(-c3cn4c5c(sc4n3)CCc3c[nH]cc3-5)cc2)no1 | 13.9% (inactive) | 33.9% (inactive) | 47.6% (inactive) | 4.38% (active) | 23.5% (inactive) | 32.4% (inactive) | 28.7% (inactive) | -29.4% (active) | -17.2% (active) | 
O=c1[nH][nH]c(-c2ccc(F)cc2)c1-c1nc2ccccc2s1 | 89.9% (inactive) | 82.3% (inactive) | 88.7% (inactive) | 92.2% (inactive) | 77.1% (inactive) | 92.9% (inactive) | 111% (inactive) | 107% (inactive) | 113% (inactive) | 
Cc1[nH]c(C(=O)Nc2ccccc2OCc2cccc(C(=O)NC3CCCNC3)c2)c(Cl)c1Cl (centres undefined) | -76.7% (active) | 73.3% (inactive) | -93.7% (active) | -68.5% (active) | 47.9% (inactive) | -50.9% (active) | -52.6% (active) | -71.6% (active) | -33.2% (active) | 
Cc1cc(=O)[nH]c(O)c1C#N | 100% (inactive) | 101% (inactive) | 98.1% (inactive) | 108% (inactive) | 97.4% (inactive) |  | 103% (inactive) | 103% (inactive) | 107% (inactive) | 94.8% (inactive)
Cc1ccccc1N1CCN(C2=C(Cl)C(=O)c3ncccc3C2=O)CC1 | 38.1% (inactive) | 94.2% (inactive) | 89.9% (inactive) | 53.1% (inactive) | 118% (inactive) | -28% (active) | 99.6% (inactive) | 91% (inactive) | 31.8% (inactive) | 
C#CCN(C)CCCOc1ccc(NCc2ccc(C(=O)NO)cc2)cc1Cl | 21.3% (inactive) | 46.6% (inactive) | 31.8% (inactive) | 24.8% (inactive) | -5.78% (active) | 13.7% (inactive) | 20% (inactive) | 38.9% (inactive) | 3.71% (active) | 
COc1cc2c3c(cc4c5c(ccc4c3c1OC)OCO5)N(CCN(C)C)C2=O | -17.8% (active) | -58.8% (active) | 0.11% (active) | -20.5% (active) | -9.11% (active) | -6.46% (active) | 0.384% (active) | -16.2% (active) | -10.7% (active) | 
CCCCCCCCCC(=O)NC(C)(C)C(=O)N1CCC[C@H]1C(=O)N[C@@H](CC(C)C)C(=O)N[C@@](C)(CC)C(=O)N[C@@H](CCC(N)=O)C(=O)N[C@H](CCC(N)=O)C(=O)NC(C)(C)C(=O)NC(C)(C)C(=O)N[C@@H](CCC(N)=O)C(=O)N[C@H](CC(C)C)C(=O)N[C@H](CO)CC(C)C | -85.9% (active) and -32.1% (active) |  | -88.1% (active) and 18.4% (inactive) | -83.6% (active) and -71% (active) | -91.1% (active) and -43.9% (active) | -83.3% (active) and -75.7% (active) | -72% (active) and 49.1% (inactive) | -82.1% (active) and -64.3% (active) | -63% (active) and -63.6% (active) | -70.9% (active) and -64.1% (active)
